In PubChem BioAssay (NCI) one finds growth data, which are given here for eight compounds.

Some test systems named below: NCI-H23 lung; NCI-H226 lung; NCI-H322M lung; HOP-62 NSCLC; NCI-H460 lung; NCI-H522 lung; A549/ATCC NSCLC; 786-0 renal; COLO 205 colon; DU-145 prostate; MALME-3M melanoma; MDA-MB-231 breast; RXF 393 renal; SF-268 CNS; SF-295 CNS; UACC-257 melanoma; M14 melanoma; HCT-15 colon; K-562 leukemia; SF-539 CNS.
Assay in all cases: NCI-60 one-dose screen, 48 h (100 = growth as untreated, 0 = no growth, -100 = all killed)
Holding throughout (settings): 10 µM unless noted

Structures are written as SMILES. Compounds without any hit were thinned out: in the full panel of roughly 83,000, 20% have a hit.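 How to read the values: 0–100, growth inhibition (40 = 60% inhibited); 0, no net growth; -100 to 0, cell death (-40 = 40% of starting cells died; -100 = all dead).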 Unmarked numbers belong to inactive results. Calls of active or inactive are those of the source. How the source made its calls: active means growth percent below 10; inactive means the rest.

Turning to `COc1ccc(C(=O)/C=C/c2c(Cl)nc3c(c(C)nn3-c3ccccc3)c2-c2ccc(Br)cc2)cc1`, the growth in the test on NCI-H23 lung was 105%; in the test with NCI-H226 lung, 97.3%; in the test with NCI-H322M lung, 109%; with HOP-62 NSCLC, 104%; in the test with NCI-H460 lung, 106%; in the test with NCI-H522 lung, 98.6%. Further, the growth in the test on A549/ATCC NSCLC was 104%; in the test on 786-0 renal, 91.5%; in the test with COLO 205 colon, 111%; with DU-145 prostate, 112%; with MALME-3M melanoma it was 102%; in the test with MDA-MB-231 breast, 105%. Further, the growth in the test on RXF 393 renal was 101%; with SF-268 CNS it was 103%; in the test on SF-295 CNS, 103%; with UACC-257 melanoma, 108%; with M14 melanoma, 100%; with HCT-15 colon, 102%.
As for `COc1ccc2nc(NC(=O)c3cc(-c4ccc(F)cc4)n4nc(-c5ccccc5)cc4n3)sc2c1`, the growth with NCI-H23 lung is 53.6%; with NCI-H226 lung, 84%; with NCI-H322M lung it was 82.8%; in the test on HOP-62 NSCLC, 61.4%; with NCI-H460 lung, 79.2%; with NCI-H522 lung, 95.8%. Besides, the growth in the test on A549/ATCC NSCLC is 77.1%; in the test on 786-0 renal, 90.8%; with COLO 205 colon, 76.3%; with DU-145 prostate, 78.1%; in the test on K-562 leukemia, 93.5%; in the test with MDA-MB-231 breast it was 72.8%. The growth in the test on RXF 393 renal was 118%; in the test on SF-295 CNS, 61.6%; in the test on SF-539 CNS, 66.6%; with UACC-257 melanoma it was 80%; in the test on M14 melanoma, 81.9%.
In the case of `c1cncc(CNc2ccccc2-c2nnc(Nc3ccc4c(c3)OCO4)o2)c1`, the growth with NCI-H23 lung was 18%; in the test with NCI-H226 lung, -14% (active); in the test on NCI-H322M lung, 46.6%; with HOP-62 NSCLC, 27.2%; with NCI-H460 lung, 9.93% (active); in the test with NCI-H522 lung it was 3.02% (active). For the same compound, the growth in the test on A549/ATCC NSCLC is 20%; in the test with 786-0 renal it was 37%; in the test on COLO 205 colon it was -39.8% (active); in the test with DU-145 prostate it was 1.3% (active); in the test on MALME-3M melanoma, 32.1%; in the test on MDA-MB-231 breast, 16.3%. The growth was -2.33% (active) in the test on RXF 393 renal; 33.5% with SF-268 CNS; 5.25% (active) with SF-295 CNS; 0.107% (active) in the test with SF-539 CNS; 56.2% in the test on UACC-257 melanoma; 9.13% (active) with M14 melanoma. The growth in the test with HCT-15 colon is 10.2%.
With `COc1cc2c(C#N)n3c(c2cc1OC)C(=O)C(c1ccccc1)Oc1ccccc1-3` (stereo unspecified), the growth was 20.5% in the test on NCI-H23 lung; 21.8% with NCI-H226 lung; 85.5% in the test with NCI-H322M lung; 53.8% in the test on HOP-62 NSCLC; 66.9% with NCI-H460 lung; -32.4% (active) in the test on NCI-H522 lung. Moreover, the growth is 11.5% in the test with A549/ATCC NSCLC; 48.5% in the test on 786-0 renal; 80.3% in the test on COLO 205 colon; 72.8% in the test with DU-145 prostate; 29.7% in the test with K-562 leukemia; 64.1% in the test on MDA-MB-231 breast. For the same compound, the growth with SF-268 CNS was 43%; in the test on SF-295 CNS it was 28.4%; in the test with SF-539 CNS, 83.5%; with UACC-257 melanoma, 89.3%; with M14 melanoma it was 44.7%; in the test with HCT-15 colon, 31.5%.
`COc1ccc(/C=C/C(=O)Nc2cccnc2Nc2ccc(F)cc2)cc1`: the growth in the test with NCI-H23 lung is 93.6%; with NCI-H226 lung it was 85.5%; in the test with NCI-H322M lung, 101%; in the test on HOP-62 NSCLC it was 117%; with NCI-H460 lung, 108%; with NCI-H522 lung, 92.5%. In addition, the growth with A549/ATCC NSCLC is 84.6%; in the test with 786-0 renal it was 95.6%; in the test on COLO 205 colon, 109%; in the test with DU-145 prostate, 118%; in the test with MALME-3M melanoma, 122%; in the test on MDA-MB-231 breast it was 91.7%. Also, the growth was 102% with RXF 393 renal; 112% in the test on SF-268 CNS; 87.9% with SF-295 CNS; 93.7% with SF-539 CNS; 97.9% with UACC-257 melanoma; 103% in the test with M14 melanoma. Further, the growth with HCT-15 colon is 102%.
Turning to `COc1ccc(/C=C(\C#N)c2ccccc2)cc1`, the growth in the test with NCI-H23 lung is 95.7%; in the test on NCI-H226 lung, 89.6%; in the test on NCI-H322M lung, 97.5%; in the test on HOP-62 NSCLC, 99.6%; in the test with NCI-H460 lung it was 98.9%; in the test with NCI-H522 lung it was 90.1%. Moreover, the growth in the test on A549/ATCC NSCLC was 81.8%; in the test with 786-0 renal, 102%; with COLO 205 colon, 103%; in the test on DU-145 prostate it was 103%; in the test with K-562 leukemia, 28.8%; in the test with MDA-MB-231 breast, 78.4%. Moreover, the growth with SF-268 CNS was 95.2%; with SF-295 CNS it was 94.7%; with SF-539 CNS, 87.3%; with UACC-257 melanoma, 85.9%; with M14 melanoma, 88.7%; with HCT-15 colon, 59.5%.
Consider `CN1C(=O)C(=Cc2cn(Cc3ccccc3)c3ccc(Br)cc23)C(=O)N(C)C1=O`, for which the growth with NCI-H23 lung is 105%; in the test with NCI-H226 lung it was 32.3%; in the test on NCI-H322M lung, 93.8%; in the test with HOP-62 NSCLC it was 85.8%; with NCI-H460 lung, 35.1%; with NCI-H522 lung, 94.4%. The growth with A549/ATCC NSCLC is 88.5%; with 786-0 renal it was 98.2%; in the test with COLO 205 colon it was 89.6%; in the test on DU-145 prostate, 97.1%; in the test on MALME-3M melanoma, 113%; with MDA-MB-231 breast, 105%. Moreover, the growth in the test on RXF 393 renal was 57.6%; in the test with SF-268 CNS, 96.7%; in the test with SF-295 CNS, 75.8%; in the test with SF-539 CNS, 97.5%; in the test on UACC-257 melanoma, 99.1%; with M14 melanoma, 99.8%. For the same compound, the growth with HCT-15 colon is 95.4%.
As to `COc1cc2c(-c3nc4cc(Cl)c(F)cc4s3)cc(=O)oc2c(C)c1OC`, the growth in the test on NCI-H23 lung is -48.6% (active); with NCI-H226 lung it was -48.8% (active); in the test with NCI-H322M lung, 7.69% (active); with HOP-62 NSCLC, -65.7% (active); with NCI-H460 lung it was -36.1% (active); in the test on NCI-H522 lung, -83.9% (active). The growth in the test on A549/ATCC NSCLC is -53.9% (active); with 786-0 renal, -70.2% (active); in the test with COLO 205 colon it was -46.6% (active); with DU-145 prostate it was -85.3% (active); in the test on K-562 leukemia it was -22.6% (active); with MDA-MB-231 breast it was -50.4% (active). Also, the growth in the test on SF-268 CNS is -63.5% (active); in the test on SF-295 CNS it was -81.5% (active); in the test with SF-539 CNS, -89% (active); with UACC-257 melanoma, -77.6% (active); with M14 melanoma it was -35.2% (active); with HCT-15 colon, -39.1% (active).
